Measurements from the antibiotic and cytotoxicity screens of Wong et al. (2023).
Screen size: about 39,000 compounds; about 3,300 (8.5%) were called active. The full list was thinned out, with actives kept by preference.

Each compound was assayed on HepG2 (assay: cytotoxicity call (relative viability < 0.9)). Conditions: 10 µM.

Row | Structure (SMILES) | cytotoxicity call
1 | COC(=O)[C@H]1CNCCN1c1ccccc1 | inactive
2 | Cc1csc(CCN)n1 | inactive
3 | C[C@@H]1CC[C@@]2(OC1)O[C@H]1C[C@H]3[C@@H]4CC=C5C[C@@H](O[C@@H]6O[C@H](CO)[C@@H](O[C@@H]7O[C@@H](C)[C@H](O)[C@@H](O)[C@H]7O)[C@H](O)[C@H]6O[C@@H]6O[C@@H](C)[C@H](O)[C@@H](O)[C@H]6O)CC[C@]5(C)[C@H]4CC[C@]3(C)[C@H]1[C@@H]2C | active
4 | O=C(NC[C@H]1CC[C@@H]2NC[C@@H]2O1)C1CCCC1 | inactive
5 | CN(C)[C@@H](CN)c1cccc(C(F)(F)F)c1 | inactive
6 | O=C1NC(=O)C(C2(O)C(=O)c3ccccc3C2=O)C(=O)N1 | inactive
7 | CN1[C@@H]2CNc3ccccc3[C@@H]2[C@@H]1CO | inactive
8 | CC(=O)OC1CCC2(C)C(CCC3C2CCC2(C)C(C4=CC(=O)OC4)C(OC(C)=O)CC32O)C1 (stereo not drawn) | active
9 | COc1ccc(CCN)cc1OC | inactive
10 | CC(C)C12OC1C1OC13C1(C)CCC4=C(COC4=O)C1CC1OC13C2O (stereo not drawn) | active
11 | O=C(O)C(Cl)Cl.[NaH] | inactive
12 | NC1(c2ccc(F)cc2)CCC1 | inactive
13 | C[C@@H]1O[C@@H](OC(=O)Cc2ccccc2)[C@H](O)[C@H](O)[C@H]1O | inactive
14 | COC(C)(C)CCCC(C)CC=CC(C)=CC(=O)OC(C)C (stereo not drawn) | inactive
15 | NC[C@@H](CC(=O)O)c1ccc(Cl)cc1 | inactive
16 | C=C1[C@@H](C)[C@H]2[C@H](Cc3ccccc3)NC(=O)[C@]23[C@H](OC(C)=O)/C=C/[C@](C)(O)C(=O)[C@@H](C)C/C=C/[C@H]3[C@@H]1O | active
17 | C=CCc1ccc2c(c1)OCO2 | active
18 | O=C(O)CF.[NaH] | inactive
19 | COc1cc2c(c(OC)c1OC)-c1ccc(O)c(=O)cc1C(NC(C)=O)CC2 (stereo not drawn) | inactive
20 | CC(C)C[C@H]1C(=O)N2CCC[C@H]2[C@]2(O)O[C@](NC(=O)[C@@H]3C=C4c5cccc6[nH]c(Br)c(c56)C[C@H]4N(C)C3)(C(C)C)C(=O)N12 | inactive
21 | C=CCN=C=S | active
22 | CCC1(C2OC(C3OC(O)(CO)C(C)CC3C)CC2C)CCC(C2(C)CCC3(CC(O)C(C)C(C(C)C(OC)C(C)C(=O)[O-])O3)O2)O1.[Na+] (stereo not drawn) | active

Row | Structure (SMILES) | cytotoxicity call
23 | CC(=O)N1CCCC[C@]12CCNC2 | inactive
24 | NC(Cc1ccccc1)Cc1ccccc1 | inactive
25 | CC(C)(C)CC(=O)N1C[C@H]2C[C@@H]1CN2 | inactive
26 | COc1ccc(OC(=O)N(C)C[C@H]2OCc3ccccc3-c3c(n(C)c4ccccc34)C(=O)N([C@@H](C)CO)C[C@H]2C)cc1 | inactive
27 | Cc1ccc(OC(=O)N(C)C[C@@H]2OCc3ccccc3-c3c(n(C)c4ccccc34)C(=O)N([C@H](C)CO)C[C@@H]2C)cc1 | inactive
28 | CN1[C@@H]2CC[C@@H]1C[C@H](O)C2 (stereo partly drawn) | inactive
29 | CN1[C@@H]2C[C@@H](O)C[C@H]1[C@@H]1O[C@@H]12 | inactive
30 | CO[C@H]1[C@@H](O)[C@@H](C)O[C@H](O[C@H]2CC[C@@]3(C)[C@H]4CC[C@@]5(C)[C@@H](C6=CC(=O)OC6)CC[C@]5(O)[C@@H]4CC[C@]3(O)C2)[C@@H]1O | inactive
31 | Nc1ccc([As](=O)(O)O)cc1 | inactive
32 | OCC(CO)N1CCC2(CCNCC2)CC1 | inactive
33 | CC=C1CC(C)C(O)(CO)C(=O)OCC2=CCN3CCC(OC1=O)C23 (stereo not drawn) | inactive
34 | CCC1CN2CCC1CC2C(O)c1ccnc2ccc(OC)cc12 (stereo not drawn) | active
35 | NNc1ccn([C@@H]2O[C@H](CO)[C@@H](O)[C@H]2O)c(=O)n1 | inactive
36 | CS(=O)(=O)N1CCO[C@]2(COCCN(Cc3ccncc3)C2)C1 | inactive
37 | CCCNC(=O)C1=NO[C@]2(CCNC2)C1 | inactive
38 | C[C@@H]1CN([C@H](C)CO)C(=O)c2c(c3ccccc3n2C)-c2ccccc2CO[C@H]1CN(C)C(=O)Oc1ccccc1 | inactive
39 | C=C(C)c1cc2cc(C(C)=O)c(O)cc2o1 | active
40 | CCCCCCCCCCCCCCCC[n+]1ccccc1 | active
41 | CCCC12CNCC(C)(CNC1)C2=O | inactive
42 | COS(C)(=O)=O | inactive
43 | COc1ccc([C@H]2CC(=O)N3CCNC[C@@H]23)cc1 | inactive
